Source: PubChem BioAssay (several laboratories)
Hits are enriched below; roughly 1% of the tested compounds scored in any of these assays.
E coli RNAP: Escherichia coli RNA polymerase inhibition; inhibition, %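 (tested at 10 µM)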; 62,000 tested, 0.2% active; P0A8V2; AID 559; E. coli RNA polymerase, fluorescence transcription assay; in the data active = inhibition above about 20%;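 note: 0% = enzyme without compound and 100% = no enzyme blank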
HePTP inh: blocks human HePTP tyrosine phosphatase | inhibition, % at 20 µM | 110,000 tested, 0.64% active | P35236 | recombinant HePTP phosphatase activity, OD absorbance; in the data active = inhibition above about 50%;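 note: plate controls were vehicle for no effect and reference inhibitor for full effect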
TNAP act mid DEA: activates human TNAP at intermediate phosphate acceptor concentration; P05186; purified TNAP, CDP-star luminescence, 100 mM DEA, 30 min; active compounds read high; scale: 0 levamisole-inhibited, 1 vehicle-only enzyme; 64,000 tested, under 10 active; activation factor at 20 µM; AID 813;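 active = activation factor of at least 2 at 20 µM, relative to controls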
MKP-1 inh: inhibitors of human MKP-1 phosphatase. recombinant MKP-1, OMFP hydrolysis fluorescence. inhibition, %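 (compounds tested at a single concentration somewhere between 10 and 100 µM)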. P28562. 65,000 tested, 0.15% active;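 active = inhibition above about 50%, limit read from the data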;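 note: 0% = DMSO max control wells and 100% = wells with enzyme stopped by NaOH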
Target sequence (P28562 whole entry, looked up): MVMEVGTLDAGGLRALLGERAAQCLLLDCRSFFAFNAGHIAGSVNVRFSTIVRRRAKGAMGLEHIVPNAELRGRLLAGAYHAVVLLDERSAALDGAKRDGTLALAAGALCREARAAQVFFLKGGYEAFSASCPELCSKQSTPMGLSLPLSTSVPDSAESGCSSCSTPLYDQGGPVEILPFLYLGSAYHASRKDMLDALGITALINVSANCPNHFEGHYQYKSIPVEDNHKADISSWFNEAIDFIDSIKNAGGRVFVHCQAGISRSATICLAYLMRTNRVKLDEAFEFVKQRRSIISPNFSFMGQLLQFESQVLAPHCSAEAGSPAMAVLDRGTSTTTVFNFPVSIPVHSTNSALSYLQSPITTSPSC
BAP1 inh: blocks human BAP1 ubiquitin-AMC hydrolysis. calls only at 20 µM. recombinant BAP1, Ub-AMC hydrolysis fluorescence kinetic; active compounds read low. Q92560. AID 436. 72,000 tested, 0.48% active;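 active = activity remaining at or below 50% of control, provided the compound also passes the data quality filters; inactive = the rest, including low values that fail the filters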;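 note: 100% = DMSO wells rate and 0% = substrate alone blank rate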
Cdc25B block: human M-phase inducer phosphatase 2 inhibition | 65,000 tested, 0.1% active | inhibition, %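 (compounds tested at 10 µM final in the well)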 | P30305 | recombinant Cdc25B, OMFP fluorescence Ex485/Em525 | AID 368; in the data active = inhibition above about 50%
An asterisk follows results filed as active; i = inactive; . = not tested or not shown; + = active, no number.

SMILES	E coli RNAP	HePTP inh	TNAP act mid DEA	MKP-1 inh	BAP1 inh	Cdc25B block
N#Cc1c(-c2ccco2)cc(C2CC2)nc1SCC(=O)c1ccccc1	6.6	4.0	0.9	8.1	i	-12.1
O=C(Nc1ccccc1)C1=C(O)CC(c2ccco2)CC1=Nc1ccccc1 (stereo not drawn)	3.5	-0.9	1	-3.8	i	-9.7
COc1ccc(/C=C2/SC(=Nc3ccccc3)NC2=O)cc1O	.	1.6	.	.	.	.
CCOc1ccc(C(=O)Nc2cc(-c3nc4ccccc4s3)ccc2Cl)cc1Cl	.	1.0	.	.	.	.
O=C(O)CN1C(=O)/C(=C\c2ccc(-c3cccc4c3C(=O)c3ccccc3C4=O)o2)SC1=S	.	100.7*	.	.	.	.
Cc1c(-c2ccco2)[n+](=O)c2c(n1[O-])CCC2	-1.6	0.9	0.9	-23.0	i	-11.5
O=c1c2c(nc3cc(-c4ccc(Br)cc4)[nH]n13)CCS2	.	51.6*	.	.	.	.
COC(=O)c1c2nc3ccccc3sc-2cc(=O)c1N	.	68.2*	.	.	.	.
O=C(Nc1ccc(-c2nc3ccccc3[nH]2)cc1)c1ccc(Cl)c(Cl)c1	.	101.4*	.	.	.	.
COC(=O)C1=CN(CCc2ccccc2)C=C(C(=O)OC)C1c1ccc2c(c1)OCO2	.	-5.8	.	.	.	.
COC(=O)c1c(-c2ccc(C)c(C)c2)csc1N	.	103.7*	.	.	.	.
Cc1cccc(Nc2ccccc2C(=O)O)c1C	6.9	-2.3	0.9	-0.3	i	-15.8
CCCN(CCC)CCCNC(=O)c1cc2c(=O)n(C)c3ccccc3c2n1C	50.2*	3.4	0.9	-5.0	i	-11.3
COc1ccccc1N1CCN(/N=C\c2ccc(OC)c(OC)c2OC)CC1	.	-10.7	.	.	.	.
O=C(CC1S/C(=N\N=C\c2cccs2)NC1=O)Nc1ccccc1C(F)(F)F (stereo not drawn)	.	5.4	.	.	.	.
Cc1ccc(OCCc2c(C)n[nH]c2C)c(Cl)c1	.	104.7*	.	.	.	.
COc1cccc(OCCOCCN2CCCC2)c1	.	-10.9	.	.	.	.
Cc1ccc2c(c1)C(=Cc1nc3ccccc3c(=O)n1-c1ccccc1[N+](=O)[O-])C(=O)N2	.	103.9*	.	.	.	.
CCOc1ccc2nc(SCc3ccccn3)sc2c1	.	79.4*	.	.	.	.
N#Cc1ccc(-c2ccco2)nc1SCC(=O)c1ccc(Cl)cc1	21.2*	5.9	0.8	7.3	.	28.6
COc1cccc2sc(=NC(=O)C3CCCCC3)n(C)c12	.	.	.	.	i	.
O=C(O)CCc1ccc(-c2ccccc2)n1CC(=O)O	2.3	0.5	0.8	7.1	i	-8.9
N/C(=N/c1nc2ccccc2o1)NC(=O)c1ccccc1[N+](=O)[O-]	.	2.9	.	.	.	.
O=C(NC1CCCCCC1)c1cc(-c2ccco2)nc2ccccc12	.	97.9*	.	.	.	.
Cc1ccc(-c2nc3c(c(-c4ccc(C)cc4)n2)CCCC3)cc1	.	4.7	.	.	.	.
SMILES	E coli RNAP	HePTP inh	TNAP act mid DEA	MKP-1 inh	BAP1 inh	Cdc25B block
COC(=O)c1[nH]c2ccc(Cl)cc2c1NC(=O)C1CC1	3.8	-4.0	1	-8.1	i	83.9*
CN(C1CCS(=O)(=O)C1)S(=O)(=O)c1ccc(N2CCCC2=O)cc1 (stereo not drawn)	21.3*	1.0	0.9	5.0	i	-6.5
CN(C)c1ccc(-c2c3cc(O)c(=O)cc-3oc3cc(O)c(O)cc23)cc1	.	103.1*	.	.	.	.
O=C1NC(c2cccc([N+](=O)[O-])c2)Nc2c1sc(=S)n2-c1ccccc1 (stereo not drawn)	.	4.4	.	.	.	.
CC1CN(C2CCN(S(=O)(=O)c3ccccc3)CC2)CC(C)O1 (stereo not drawn)	21.7*	5.3	0.9	-12.5	i	12.2
N#C/C(=C/c1cc2c(cc1[N+](=O)[O-])OCO2)C(=O)Nc1ccc(F)cc1	.	0.3	.	.	.	.
CC1=NN(c2ccccc2)C(=O)C1C=C1C(=O)NC(=S)NC1=O (stereo not drawn)	.	54.5*	.	.	.	.
CCCCNc1cc(C(=O)O)cc(S(N)(=O)=O)c1Oc1ccccc1	5.7	8.1	0.9	-12.2	.	2.9
O=C(CC1S/C(=N\N=C\c2cccs2)NC1=O)Nc1ccc(C(=O)O)cc1 (stereo not drawn)	.	89.7*	.	.	.	.
Cc1ccc(C)n1-c1ccccc1C(=O)O	.	104.3*	.	.	.	.
Cc1c(C(=O)O)cccc1-n1c(C)ccc1C	.	103.9*	.	.	.	.
Cc1nn(Cc2ccccc2)c(C)c1NC(=O)CSc1nc2sc3c(c2c(=O)n1C)CCC3	5.7	1.9	0.9	50.1*	i	-5.7
COC(=O)c1cc(NC(=O)C(C)Oc2ccccc2)cc(C(=O)OC)c1 (stereo not drawn)	.	-12.8	.	.	.	.
